These results are taken from PubChem BioAssay (EPA / NIEHS).

Records with an inconclusive call do not appear. Calls of active or inactive are those of the source. How the source made its calls: active means hit-call score of the fitted dose curve at least 0.9, where 1 is the maximum; inconclusive means response in the unintended direction; inactive means score below 0.9.

A short description of experiment [1]: TOX21_p53_BLA_p2_viability: Viability Assessment in the Tox21 HCT-116 p53 Agonism Beta-lactamase Assay, Phase 2 (AID 2283591).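 Further: compound exposure lasted 16 h at 37 °C; actives lower the ATP signal meaning cytotoxicity.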 The method in brief:
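HCT-116 p53-bla cells (4000/well) rested 5 h at 37C, then received compounds in DMSO (217-fold dilution) for 16 h at 37C, 5% CO2. After the CCF4 read, CellTiter-Glo was added; ATP luminescence was read after 30 min at room temperature.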

Experiment [2] is described as follows: TOX21_p53_BLA_p3_viability: Viability Assessment in the Tox21 HCT-116 p53 Agonism Beta-lactamase Assay, Phase 3 (AID 2283593).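 Further: cells exposed to compound for 16 h before reading.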 Put shortly: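 HCT-116 cells (4000/well) rested 5 h at 37C, then got DMSO compounds by pin tool (217-fold dilution) for 16 h at 37C, 5% CO2. After the bla read, CellTiter-Glo was added and luminescence read at 30 min, room temperature.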

Experiment [3] has as its target Cellular tumor antigen p53 (Homo sapiens) (UniProt P04637). The experiment is described as follows: TOX21_p53_BLA_p3_ratio: Tox21 HCT-116 p53 Agonism Beta-lactamase Assay, Ratio, Phase 3 (AID 2283596). Put shortly: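 HCT116 p53-bla cells (4000/well) given compound in DMSO (217-fold dilution) after 5 h, incubated 16 h at 37C. CCF4-AM substrate 2 h at room temperature; 460/530 nm emission ratio, gain fitted against DMSO.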

Experiment [4] can be described thus: TOX21_p53_BLA_p4_viability: Viability Assessment in the Tox21 HCT-116 p53 Agonism Beta-lactamase Assay, Phase 4 (AID 2283597).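 Further: hits lower the luminescence signal meaning cytotoxicity.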 The method in brief: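 Cells plated, 5 h pre-incubation; DMSO compounds pinned (217-fold dilution); 16 h, 37C/5% CO2; CCF4-AM 2 h RT; CellTiter-Glo 30 min RT; luminescence read.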
A short description of experiment [5]: TOX21_p53_BLA_p5_viability: Viability Assessment in the Tox21 HCT-116 p53 Agonism Beta-lactamase Assay, Phase 5 (AID 2283600). Put shortly:
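4000 cells/well; 5 h pre-incubation; DMSO compounds pin-transferred, 217-fold dilution; 16 h, 37C/5% CO2; CCF4-AM 2 h RT; CellTiter-Glo 30 min RT; luminescence.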

For experiment [6], the target named is Cellular tumor antigen p53 (Homo sapiens) (UniProt P04637). The experiment is described as follows: TOX21_p53_BLA_p4_ratio: Tox21 HCT-116 p53 Agonism Beta-lactamase Assay, Ratio, Phase 4 (AID 2283601). Put shortly: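 HCT116 cells carrying an inducible beta-lactamase reporter were plated at 4000 cells/well, rested 5 h, then exposed to compounds in DMSO (217-fold dilution) for 16 h at 37C. CCF4-AM substrate was loaded 2 h at room temperature; 460/530 nm emission ratio scored gain-of-signal versus DMSO.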
Sequence of Cellular tumor antigen p53 (Homo sapiens) (P04637 whole entry, looked up): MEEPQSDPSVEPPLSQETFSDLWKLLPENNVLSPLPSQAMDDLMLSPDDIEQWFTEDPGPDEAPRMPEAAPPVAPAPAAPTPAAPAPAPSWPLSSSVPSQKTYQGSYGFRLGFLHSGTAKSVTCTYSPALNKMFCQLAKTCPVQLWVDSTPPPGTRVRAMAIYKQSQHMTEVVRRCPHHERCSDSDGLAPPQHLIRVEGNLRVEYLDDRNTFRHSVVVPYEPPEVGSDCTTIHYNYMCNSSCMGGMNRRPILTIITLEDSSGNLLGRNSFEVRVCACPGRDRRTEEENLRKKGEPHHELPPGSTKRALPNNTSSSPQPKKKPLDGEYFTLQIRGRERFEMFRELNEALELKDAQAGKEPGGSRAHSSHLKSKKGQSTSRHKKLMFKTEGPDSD

For experiment [7] the target is unchanged. The experiment is described as follows: TOX21_p53_BLA_p5_ratio: Tox21 HCT-116 p53 Agonism Beta-lactamase Assay, Ratio, Phase 5 (AID 2283599). The method in brief:
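HCT-116 cells carrying a p53-inducible beta-lactamase reporter were seeded at 4000 cells/well and dosed after 5 h with compound in DMSO (217-fold dilution). After 16 h at 37C, CCF4-AM substrate was added for 2 h, and the 460/530 nm emission ratio was scored as gain-of-signal versus DMSO.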

Experiment [8] has as its target Thyroid hormone receptor alpha (Rattus norvegicus) + Thyroid hormone receptor beta (Rattus norvegicus) (UniProt P18113+P63059). Put plainly: TOX21_TR_LUC_GH3_Antagonist_Followup: Tox21 GH3 Thyroid Hormone Receptor Antagonism Luciferase Follow-Up Assay (AID 2283942). Put shortly:
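Rat pituitary GH3 cells with a TRα/TRβ-driven luciferase reporter, 5 h attachment, then 15 concentrations (92 uM to 5nM final) plus 1.0 nM T3 agonist, 24 h at 37C/5% CO2. ONE-Glo luminescence; signal change fitted against DMSO baseline.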

The target in a further experiment is THRA (gene 7067) (UniProt P10827). Put plainly: TOX21_TRA_COA_Antagonist_Followup_ratio: Tox21 Thyroid Hormone Receptor alpha Antagonism through Coactivator Recruitment Follow-Up Assay, Ratio (AID 2283953). Put shortly: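 520:495 nm emission ratio (excitation 340 nm) reports fluorescein-SRC-2 peptide recruitment to GST-TRα LBD by TR-FRET with Tb anti-GST antibody. Values were normalized to DMSO (0%) and T3 control wells (100%); loss of signal indicated antagonism.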
Sequence of THRA (gene 7067) (P10827 whole entry, looked up, the tested form may be a part): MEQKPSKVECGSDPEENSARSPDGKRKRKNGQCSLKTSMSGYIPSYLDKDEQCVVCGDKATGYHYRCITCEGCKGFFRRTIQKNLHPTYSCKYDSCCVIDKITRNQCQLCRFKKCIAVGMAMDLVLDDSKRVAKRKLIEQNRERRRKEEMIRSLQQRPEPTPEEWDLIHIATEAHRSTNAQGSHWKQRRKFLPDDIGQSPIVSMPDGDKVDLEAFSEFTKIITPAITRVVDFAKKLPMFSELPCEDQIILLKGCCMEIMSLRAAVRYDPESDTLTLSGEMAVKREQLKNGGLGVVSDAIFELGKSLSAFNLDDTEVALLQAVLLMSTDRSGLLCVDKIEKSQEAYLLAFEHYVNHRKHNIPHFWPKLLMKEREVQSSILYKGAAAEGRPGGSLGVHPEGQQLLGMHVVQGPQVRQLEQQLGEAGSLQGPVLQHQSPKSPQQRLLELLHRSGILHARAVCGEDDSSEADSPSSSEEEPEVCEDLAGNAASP

The nature of experiment [9]: TOX21_TRB_BLA_Antagonist_Followup_viability: Viability Assessment in the Tox21 Thyroid Hormone Receptor beta Antagonism Beta-lactamase (BLA) Follow-Up Assay (AID 2283961). Put shortly:
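TRβ-bla HEK293T (human TRβ LBD fused to GAL4 DBD), 3,000 cells/well, 2% charcoal-stripped FBS, phenol red-free medium; 18 h compound exposure, 37C; CellTiter-Glo 30 min RT; luminescence, loss-of-signal readout.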

As to `Nc1ccc(NC(=O)c2ccc(N)cc2)cc1`, the molecule was called inactive in experiment [1], in experiment [2], in experiment [3], in experiment [4], in experiment [5] and in experiment [6].

Take `CCCCCCCCC(=O)Cl`: the outcome in experiment [1], in experiment [2], in [3] and in [7] was inactive.

Turning to `Cc1cccc(C)c1NC(=O)CN1CCN(CCCC(c2ccc(F)cc2)c2ccc(F)cc2)CC1`, the outcome in experiment [1], in [2], in experiment [3], in experiment [4] and in experiment [6] was inactive.

Regarding `COc1ccc(CCN(C)CCCC(C#N)(c2cc(OC)c(OC)c(OC)c2)C(C)C)cc1OC` (stereo not given), the call in experiment [1], in experiment [2], in experiment [3], in experiment [4], in [5] and in experiment [6] was inactive.

On to `CC(=O)Oc1ccc([N+](=O)[O-])cc1CCl`, for which the result in experiment [1], in experiment [2] and in experiment [7] was inactive. The AC50 in experiment [3] was 73.1 µM (active).

As for `CC(C)OC(=O)c1cc2c(OCC(O)CNC(C)(C)C)cccc2[nH]1` (stereo not given), the call in experiment [1], in [2], in experiment [3], in experiment [4] and in experiment [5] was inactive.

As for `CC[C@@]1(O)C(=O)OCc2c1cc1n(c2=O)Cc2cc3c(CN(C)C)c(O)ccc3nc2-1`, the AC50 is 7.02 µM (active) in experiment [1]; 7.35 µM (active) in experiment [2]; 0.381 µM (active) in experiment [3]; 7.74 µM (active) in [4]; 0.692 µM (active) in experiment [7]; 7.27 µM (active) in experiment [5]. Further, the AC50 in experiment [6] was 6.7 µM (active). The result (in experiment [8]; with THRA (gene 7067); in experiment [9]) was inactive.

Broadly, the AC50 is the concentration at which the activity in the assay is half-maximal.
